Assay results: PubChem BioAssay (EPA / NIEHS)
Records with an inconclusive call do not appear. Activity calls are given as the source filed them. How the source made its calls, unless noted: active means hit-call score of the fitted dose curve at least 0.9, where 1 is the maximum; inconclusive means response in the unintended direction; inactive means score below 0.9.

Experiments:
[1] = TOX21_p53_BLA_p2_viability: Viability Assessment in the Tox21 HCT-116 p53 Agonism Beta-lactamase Assay, Phase 2 (AID 2283591);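 further: compound exposure lasted 16 h at 37 °C; actives lower the ATP signal meaning cytotoxicity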
How it was run: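 HCT116 p53-bla cells, 4000/well, dosed after 5 h plating (217-fold dilution of DMSO stocks) and incubated 16 h at 37C. Viability taken as cellular ATP by CellTiter-Glo luminescence after 30 min RT; signal loss marks cytotoxicity.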

[2] = molecular target: Cellular tumor antigen p53 (Homo sapiens) (UniProt P04637); assay: TOX21_p53_BLA_p2_ratio: Tox21 HCT-116 p53 Agonism Beta-lactamase Assay, Ratio, Phase 2 (AID 2283592)
How it was run: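 Human colon HCT116 cells with an inducible p53 beta-lactamase reporter are exposed to test chemicals for 16 h at 37C. Reporter induction is read as the 460/530 nm emission ratio after CCF4-AM loading, normalized to DMSO.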

[3] = TOX21_p53_BLA_p3_viability: Viability Assessment in the Tox21 HCT-116 p53 Agonism Beta-lactamase Assay, Phase 3 (AID 2283593);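 further: cells exposed to compound for 16 h before reading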
How it was run: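 HCT116 cells, 4000/well, dosed 5 h after plating by pin transfer (217-fold dilution from DMSO stock) and incubated 16 h at 37C, 5% CO2. Viability read as ATP luminescence with CellTiter-Glo after 30 min at room temperature.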

[4] = molecular target: Cellular tumor antigen p53 (Homo sapiens) (UniProt P04637); assay: TOX21_p53_BLA_p3_ratio: Tox21 HCT-116 p53 Agonism Beta-lactamase Assay, Ratio, Phase 3 (AID 2283596)
How it was run: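 HCT116 p53-bla cells (4000/well) given compound in DMSO (217-fold dilution) after 5 h, incubated 16 h at 37C. CCF4-AM substrate 2 h at room temperature; 460/530 nm emission ratio, gain fitted against DMSO.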

[5] = TOX21_p53_BLA_p4_viability: Viability Assessment in the Tox21 HCT-116 p53 Agonism Beta-lactamase Assay, Phase 4 (AID 2283597);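 further: hits lower the luminescence signal meaning cytotoxicity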
How it was run: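 Luminescent ATP readout (CellTiter-Glo, 30 min, room temperature) in the same wells as the p53 bla ratio. HCT116 cells were treated for 16 h at 37C with DMSO-dissolved compounds.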

[6] = molecular target: Cellular tumor antigen p53 (Homo sapiens) (UniProt P04637); assay: TOX21_p53_BLA_p5_ratio: Tox21 HCT-116 p53 Agonism Beta-lactamase Assay, Ratio, Phase 5 (AID 2283599)
How it was run: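 HCT-116 p53-bla cells (4000/well) plated 5 h, dosed with compound (217-fold DMSO dilution) for 16 h at 37 C; CCF4-AM substrate 2 h at room temperature. Activity is the 460/530 nm emission ratio (405 nm excitation), fitted in gain-of-signal direction versus DMSO.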

[7] = molecular target: Cellular tumor antigen p53 (Homo sapiens) (UniProt P04637); assay: TOX21_p53_BLA_p4_ratio: Tox21 HCT-116 p53 Agonism Beta-lactamase Assay, Ratio, Phase 4 (AID 2283601)
How it was run: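 HCT-116 p53 beta-lactamase reporter cells (4000/well) preincubated 5 h, then compound (217-fold dilution of DMSO stock) for 16 h at 37C. CCF4-AM substrate added 2 h at room temperature; 460/530 nm emission ratio fitted upward versus DMSO.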

[8] = TOX21_p53_BLA_p5_viability: Viability Assessment in the Tox21 HCT-116 p53 Agonism Beta-lactamase Assay, Phase 5 (AID 2283600)
How it was run: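 Seeded cells (4000/well) settle 5 h before compound addition. Plates then incubate 16 h at 37C, receive FRET substrate for 2 h, and finally CellTiter-Glo, with luminescence measured after a 30 min room-temperature incubation.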

PGR (gene 5241) [9] = molecular target: PGR (gene 5241) (UniProt P06401); assay: TOX21_PR_BLA_Followup_Agonist_ratio: Tox21 HEK293 Progesterone Receptor (PR) Agonism Beta-lactamase Follow-Up Assay, Ratio (AID 2283933)
How it was run: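 HEK293T PR-UAS-bla, 2% CS-FBS; 6 hr preincubation, cpd/DMSO pinned, 16 hr 37C/5% CO2; LiveBLAzer B/G 2 hr RT; FRET ch2/ch1 ratio, agonist direction vs DMSO. Viability by CellTiter-Glo in same wells.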

PGR (gene 5241) [10] = molecular target: PGR (gene 5241) (UniProt P06401); assay: TOX21_PR_BLA_Followup_Antagonist_ratio: Tox21 HEK293 Progesterone Receptor (PR) Antagonism Beta-lactamase Follow-Up Assay, Ratio (AID 2283934)
How it was run: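 HEK293T PR-UAS-bla, 2% CS-FBS; 6 hr plating, then cpd + R5020 (1 nM final), 16 hr 37C/5% CO2. B/G FRET substrate 2 h RT. Ratio ch2/ch1 vs DMSO; CellTiter-Glo viability multiplexed, autofluorescence checked.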

[11] = TOX21_PR_BLA_Followup_Agonist_viability: Viability Assessment in the Tox21 HEK293 Progesterone Receptor (PR) Agonism Beta-lactamase Follow-Up Assay (AID 2283935);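 further: cells exposed to compound for 16 hr at 37 °C; signal loss means lower viability so actives are cytotoxic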
How it was run: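 HEK293T PR-UAS-bla, 3,000 cells/well, 2% CS-FBS; 6 hr pre-incubation; cpd in DMSO, 16 hr 37C; LiveBLAzer 2 hr RT, then CellTiter-Glo 30 min RT, luminescence. Decrease = lost viability.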

[12] = TOX21_PR_BLA_Followup_Antagonist_viability: Viability Assessment in the Tox21 HEK293 Progesterone Receptor (PR) Antagonism Beta-lactamase Follow-Up Assay (AID 2283936);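 further: hits lower the luminescence signal meaning cytotoxicity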
How it was run: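 PR-UAS-bla HEK293T cells (3,000/well, 2% charcoal-stripped FBS) given compound plus R5020 agonist, 16 h at 37C. CellTiter-Glo added after bla read, 30 min at room temperature; luminescence loss indicates cytotoxicity.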

PGR (gene 5241) [13] = molecular target: PGR (gene 5241) (UniProt P06401); assay: TOX21_PR_LUC_Followup_Agonist: Tox21 HEK293 Progesterone Receptor (PR) Agonism Luciferase Follow-Up Assay (AID 2283937; active means hit-call score of the fitted dose curve at least 0.9, where 1 is the maximum; inactive means score below 0.9)
How it was run: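 Cells: HEK293-PR-A-luc, 3,000/well, 10% charcoal-stripped FBS assay medium. Compound added after 5 h; 16 h, 37C, 0% CO2. ONE-Glo luciferase, luminescence. Positive fit vs DMSO.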

PGR (gene 5241) [14] = molecular target: PGR (gene 5241) (UniProt P06401); assay: TOX21_PR_LUC_Followup_Antagonist: Tox21 HEK293 Progesterone Receptor (PR) Antagonism Luciferase Follow-Up Assay (AID 2283938);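 further: curve fitted upward as signal gain over DMSO baseline despite antagonist label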
How it was run: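 Luciferase reporter in HEK293-PR-A-luc cells: 16 h compound treatment at 37C, ONE-Glo luminescence detection, DMSO as negative control and baseline.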

[15] = TOX21_PR_LUC_Followup_Antagonist_viability: Viability Assessment in the Tox21 HEK293 Progesterone Receptor (PR) Antagonism Luciferase Follow-Up Assay (AID 2283940)
How it was run: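 Multiplexed viability counter-screen: after 5 days in charcoal-stripped-FBS medium, HEK293-PR-A-luc cells are plated, pinned with DMSO-dissolved compounds for 16 h at 37C, and ATP content is quantified luminescently via CellTiter-Glo.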

[16] = TOX21_PR_LUC_Followup_Agonist_viability: Viability Assessment in the Tox21 HEK293 Progesterone Receptor (PR) Agonism Luciferase Follow-Up Assay (AID 2283941);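 further: loss of signal means cytotoxicity so actives lower viability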
How it was run: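 Cells were kept 5 days in charcoal-stripped serum medium before plating HEK293-PR-A-luc at 3,000 cells/well. After 5 h they received DMSO-dissolved compound and incubated 16 h at 37C. Viability was taken from CellTiter-Glo ATP luminescence.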

Measured: AC50

Cellular tumor antigen p53 (Homo sapiens), sequence (P04637 whole entry, looked up): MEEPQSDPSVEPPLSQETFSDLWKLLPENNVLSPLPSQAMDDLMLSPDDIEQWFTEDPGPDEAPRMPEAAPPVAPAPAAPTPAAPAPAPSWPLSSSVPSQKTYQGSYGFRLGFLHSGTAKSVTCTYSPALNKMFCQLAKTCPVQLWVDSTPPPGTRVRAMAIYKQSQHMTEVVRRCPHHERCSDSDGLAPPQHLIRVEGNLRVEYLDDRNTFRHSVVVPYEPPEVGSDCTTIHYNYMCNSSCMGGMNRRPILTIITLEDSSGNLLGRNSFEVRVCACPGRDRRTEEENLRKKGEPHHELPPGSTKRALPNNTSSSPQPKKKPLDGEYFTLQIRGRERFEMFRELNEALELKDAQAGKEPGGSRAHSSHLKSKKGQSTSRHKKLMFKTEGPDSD
PGR (gene 5241), sequence (P06401 whole entry, looked up): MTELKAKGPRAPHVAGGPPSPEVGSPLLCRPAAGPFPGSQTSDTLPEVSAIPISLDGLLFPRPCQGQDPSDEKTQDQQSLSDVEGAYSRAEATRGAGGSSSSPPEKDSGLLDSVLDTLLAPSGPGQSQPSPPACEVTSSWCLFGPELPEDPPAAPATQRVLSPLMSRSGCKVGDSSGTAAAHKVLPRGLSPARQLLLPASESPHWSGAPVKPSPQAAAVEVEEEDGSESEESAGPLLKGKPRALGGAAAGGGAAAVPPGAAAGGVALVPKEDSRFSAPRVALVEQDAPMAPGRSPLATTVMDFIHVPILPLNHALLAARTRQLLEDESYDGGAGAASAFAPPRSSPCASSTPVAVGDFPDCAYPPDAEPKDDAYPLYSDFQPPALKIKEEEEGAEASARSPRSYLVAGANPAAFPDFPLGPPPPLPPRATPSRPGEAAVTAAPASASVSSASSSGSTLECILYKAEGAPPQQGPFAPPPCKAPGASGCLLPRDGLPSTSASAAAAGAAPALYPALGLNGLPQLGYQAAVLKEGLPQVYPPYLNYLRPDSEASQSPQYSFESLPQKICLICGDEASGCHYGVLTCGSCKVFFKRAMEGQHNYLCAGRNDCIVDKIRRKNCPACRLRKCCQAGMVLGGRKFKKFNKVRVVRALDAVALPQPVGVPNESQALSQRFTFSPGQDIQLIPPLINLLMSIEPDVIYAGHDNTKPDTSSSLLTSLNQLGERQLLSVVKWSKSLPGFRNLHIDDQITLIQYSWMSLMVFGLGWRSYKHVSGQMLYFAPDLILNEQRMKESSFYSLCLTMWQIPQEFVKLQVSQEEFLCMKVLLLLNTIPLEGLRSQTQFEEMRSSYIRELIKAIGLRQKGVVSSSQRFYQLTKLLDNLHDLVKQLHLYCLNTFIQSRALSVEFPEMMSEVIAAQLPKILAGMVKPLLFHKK

CC(C)OC(=O)Cc1ccccc1
inactive: [1] | [2] | [3] | [4] | [5] | [6] | [7]

CO[C@]12CC[C@@]3(C[C@@H]1[C@](C)(O)C(C)(C)C)[C@H]1Cc4ccc(O)c5c4[C@@]3(CCN1CC1CC1)[C@H]2O5
inactive: [2] | [8]
active: [1] 75 µM | [3] 70.3 µM | [4] 86.6 µM | [5] 60.6 µM | [7] 84.8 µM

[O]=[Cd]
inactive: [1] | [2] | [3] | [4] | [5] | [6] | [7]

CC(C)(O)[C@@H]1[C@H]2OC(=O)[C@@H]1[C@]1(O)C[C@H]3O[C@]34C(=O)O[C@H]2[C@]14C (tested in a mixture with another compound)
inactive: [1] | [2] | [3] | [4] | [5] | [6] | [7]

ClC(Cl)(Cl)Cl
inactive: [1] | [2] | [3] | [4] | [5] | [6] | [7]

CCOP(=S)(OCC)Oc1cc(Cl)c(Br)cc1Cl
active: [5] 72.9 µM | PGR (gene 5241) [10] 6.49 µM | PGR (gene 5241) [14] 5.76 µM
inactive: all other assays above
